Bioassay records deposited in PubChem by National Center for Advancing Translational Sciences (NCATS).
The list is not random: actives were taken first. Their share in the collection is about 19%.
DT40 TDP1 no CPT – qHTS for Inhibitors of human tyrosyl-DNA phosphodiesterase 1 (TDP1): qHTS in cells in absence of CPT; DT40 Tdp1-/- hTDP1 cells, no CPT, ATP luminescence, 48 h; Potency, µM (doses to about 46.2 µM), inactives show top-dose activity change, negative = growth inhibition, usual class: inhibitors; hit rate 15% among 420,000; AID 686978, 2013; further: potency means the concentration at half of the fitted maximal effect; on the % scale 0 is the no-effect control and ±100 the full control effect; nearly all actives have a fitted effect of over 55% in size
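Cells were dispensed at 400 per well, compounds added by pin tool, plates incubated ≥48 hr at 37 °C, then CellTiter-Glo added for 30 min at room temperature before luminescence reading. Line: DT40 Tdp1-/- complemented with hTDP1; camptothecin omitted.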
SW480 rerep – DNA re-replication induction in SW480 cells. SW480 DNA re-replication, Hoechst DNA content imaging, 48 h. Potency, µM (doses to about 46.1 µM), without a hit: at the highest dose re-replication activation, usual class: activators. hit rate 1.8% among 340,000. AID 624297; further: potency means the concentration at half of the fitted maximal effect; % of control where 0% means no effect; nearly all actives have a fitted effect of over 55% in size
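Per well, 250 cells were exposed to pinned compound for 48 hr. Nuclear DNA was visualised with Hoechst (40 min, 37 C) and total object intensity recorded by fluorescence scanning.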
IL1B secr inh – blocks inflammasome-driven IL-1 beta release; hit rate 4.7% among 360,000; THP-1 LPS/ATP IL-1B secretion, AlphaLISA, 16 h; stronger effect = lower value; activity change, % at 57.5 µM; in the data active means activity change below about -50%; inconclusive means mostly about -30% to -49%; further: on the % scale 0 is the no-effect control and ±100 the full control effect
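Secreted IL-1B measured by AlphaLISA bead assay after 16 h compound exposure of THP-1 cells; compounds (final up to 57.5 uM) added 1 h before LPS (250 ng/mL) and ATP (1.25 mM) stimulation; lower signal means less secretion.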
TDP1 cell CPT – DT40-hTDP1 cell growth loss with CPT. hit rate 12% among 420,000. chicken DT40 Tdp1-/-;hTDP1 cells + 20 nM CPT, ATP luminescence, 48 h. AID 686979. Potency, µM (top dose mostly 46.2 µM), without a hit: at the top dose activity change, negative = growth inhibition, actives largely listed as inhibitors; further: potency means the concentration at half of the fitted maximal effect; on the % scale 0 is the no-effect control and ±100 the full control effect; nearly all actives have a fitted effect of over 55% in size
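Chicken DT40 Tdp1-/- cells complemented with human TDP1, 400 cells/well, exposed to compounds plus 20 nM camptothecin for at least 48 h at 37 C; viability read as ATP content by CellTiter-Glo luminescence.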
MCF10A rereplic – inducers of DNA re-replication in MCF 10A breast cells. MCF 10A DNA re-replication, Hoechst nuclear intensity, 48 h. Potency, µM (highest dose often 46.1 µM), without a hit: top-dose activity, positive = re-replication, usual class: activators. hit rate 2.9% among 350,000; further: potency means the concentration at half of the fitted maximal effect; % of control where 0% means no effect; nearly all actives have a fitted effect of over 50% in size
Chronic BCR inh – inhibitors of chronic active B-cell receptor signaling; Potency, µM (doses to about 46.1 µM), for inactives: top-dose activity change, negative = inhibition, actives largely listed as inhibitors; AID 493014; ABC-DLBCL IkBa-CBG/CBR reporter, luminescence ratio, 4 h; hit rate 0.05% among 340,000; active means well fitted inhibition curve with a large enough effect in the signal ratio, with a control signal flat, not every such curve was filed as active; inconclusive means small, poorly fitted or top-dose-only effect, or effect the other way, or a change in a side signal; the % refers to the signal ratio;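 further: potency means the concentration at half of the fitted maximal effect; plate controls were basal doxycycline-induced cells for no effect and cells given 10 µM MG132 for full effect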
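Concentration-response series (up to 46 uM) were applied to TMD8 dual-reporter cells for 4 h at 37C with doxycycline. Green/red ratio, after filter-overlap correction, defined %Activity; red signal alone was normalised to basal cells and zero luminescence.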
The depositor's hits bear a star; ? = inconclusive; / = no result shown; [ ] = dose if it differs, or a comment. Unless noted, the call rests on the fitted dose curve; in most records, active means well fitted curve in the direction sought with a large enough effect; inconclusive means small, poorly fitted or top-dose-only effect, or another doubt; inactive means no such curve, though single readings can be large; an effect the other way counts as inactive or inconclusive.

SMILES	DT40 TDP1 no CPT	SW480 rerep	IL1B secr inh	TDP1 cell CPT	MCF10A rereplic	Chronic BCR inh
CC(C)(C)c1cc[n+](C2=C([O-])c3ccccc3C(=O)/C2=N\S(=O)(=O)c2ccccc2)cc1	23.1µM*	?	/	?	5.3%	?
CCCCN(CC)C(=O)c1ccc2c(c1)NC(=O)c1ccccc1S2	-9.2%	/	/	-23.8%	/	/
O=S(=O)(NCc1ccccc1)c1ccc2[nH]c3c(c2c1)CCCCC3	20.6µM*	/	/	?	/	/
CCOC(=O)CSc1nc(C2CC2)cc(-c2ccc(F)cc2)c1C#N	-25.5%	-3.5%	0.4	?	?	0.3%
COc1ccc(C(=O)COc2ccccc2C(N)=O)cc1	?	1.9%	-5.7	-29.3%	9.5%	0.9%
O=C(CN1CCN(c2ncc(C(F)(F)F)cc2Cl)CC1)N1CCN(c2ncc(C(F)(F)F)cc2Cl)CC1	15.8µM*	?	1.4	17.8µM*	?	9.3%
CCOc1ccc(NC(=O)CN(C)C2=NS(=O)(=O)c3ccccc32)cc1	-25.1%	/	11.7	-19.1%	/	/
COc1ccc(-c2oc3ccc(-c4cc(OC)c(OC)c(OC)c4)cc3c2-c2ccc(OC)nc2)cc1	11.6µM*	3.4%	-3.8	14.6µM*	?	0.4%
O=C(Nc1ccc(Cl)cc1F)c1cc(S(=O)(=O)N2CCCCC2)ccc1F	-8.0%	-0.1%	6.9	26.0%	3.6%	0.9%
C[C@@H]1O[C@@H](O[C@@H]2[C@@H](O)[C@H](OCCc3ccc(O)c(O)c3)O[C@H](CO)[C@H]2OC(=O)/C=C/c2ccc(O)c(O)c2)[C@H](O)[C@H](O)[C@H]1O	-0.8%	10.0%	2.6	-13.9%	-52.9%	-0.2%
Oc1ccc2ccccc2c1C=NC1CCCCC1	-27.9%	1.4%	25.9	?	?	-27.6%
COc1cc(-c2cc(OC)c3c(C)oc(C)c3c(=O)c2)ccc1OC(=O)c1ccccc1Cl	4.61µM*	/	/	5.8µM*	/	/
COc1cc(CNc2ncnc3c2ncn3[C@H]2CN(Cc3cccc4ccccc34)C[C@@H](CO)O2)cc(OC)c1OC	23.1µM*	/	-14.7	18.4µM*	/	/
CCOc1cc(CN2CCN(CCOCCO)CC2)ccc1OC	1.2%	1.3%	4.6	-5.4%	1.2%	?
Cc1ccc(OCC(=O)Nc2ccc(S(=O)(=O)N(Cc3ccccc3)c3ccccc3)cc2)cc1	4.61µM*	/	/	18.4µM*	/	/
COc1ccc(NC(=O)COC(=O)CNS(=O)(=O)c2ccccc2)cc1OC	-19.7%	4.5%	15.4	4.4%	-37.1%	2.5%
O=C(NCc1cccnc1)NC1(C(F)(F)F)Oc2ccc(Cl)cc2O1 (configuration not stated)	11.6µM*	12.9%	28.3	10.3µM*	10.7%	0.3%
Cc1cccc(-n2c(-c3ccco3)nc3c(cnn3-c3ccc(F)cc3)c2=O)c1	16.4µM*	/	/	16.4µM*	/	/
CC(=O)COc1ccc2c(-c3cccc([N+](=O)[O-])c3)cc(=O)oc2c1	23.1µM*	10.8%	-14.9	?	-0.8%	0.6%
CC1(C)C(OC(=O)CCC(=O)O)CC[C@]2(C)C1CC[C@@]1(C)C2C(=O)C=C2[C@@H]3C[C@@](C)(C(=O)O)CC[C@]3(C)CCC21C (some centres not stated)	2.1%	/	/	13.3%	/	/
CCN1CCC(NCCc2ccc(F)cc2)CC1	?	-2.6%	-53.8*	?	18.4µM*	-8.0%
Cc1c(C(=O)N2CCCCC2)c(S(=O)(=O)N(C)Cc2ccccc2)c(C)n1C	4.0%	-8.3%	-8.4	-11.6%	-1.4%	-5.4%
COc1ccccc1-c1cn[nH]c1-c1ccc(OCc2ccc(F)cc2)cc1O	?	13.1%	-51.6*	?	?	?
CCCCCCCCNS(=O)(=O)CCNC1CC1	-19.7%	-10.0%	10.9	?	3.6%	/
COc1ccc(CCNCC(O)Cn2c3ccccc3c3ccccc32)cc1OC (configuration not stated)	11.6µM*	-2.0%	-54.9*	13µM*	9.2µM*	?
SMILES	DT40 TDP1 no CPT	SW480 rerep	IL1B secr inh	TDP1 cell CPT	MCF10A rereplic	Chronic BCR inh
O=[N+]([O-])c1ccc2oc(C(O)c3cccc(Cl)c3)cc2c1 (configuration not stated)	11.6µM*	16.0%	-93.2*	?	?	6.0%
Cc1ccc(N2CCN(C(=O)C3CCN(S(=O)(=O)c4cccc5nsnc45)CC3)CC2C)cc1 (configuration not stated)	16.4µM*	3.9%	-14.8	?	-0.1%	/
Cc1ccc(C(=O)c2cn(Cc3c(F)cccc3Cl)c3nc(C)ccc3c2=O)cc1	?	/	/	-8.1%	/	/
c1ccc(-c2ccccc2OCCN2CCCC2)cc1	-11.5%	1.3%	?	6.6%	8.9%	-7.4%
CC1CCN(S(=O)(=O)c2ccc3[nH]ccc3c2)CC1	-24.7%	/	/	?	/	2.1%
CN(C)c1ncc2nc(-c3ccccc3)c(=O)n(-c3ccccc3)c2n1	8.6%	/	/	6.0%	/	/
COc1ccc(C(=O)c2c(-c3ccc(OC)cc3)oc3ccc(-c4ccc(OC)nc4)cc23)cc1	?	-87.8%	31.5	?	5.1%	/
Cc1cc(=O)[nH]c(N/N=C/c2c(F)c(F)c(F)c(F)c2F)n1	9.9%	1.0%	-92.0*	-14.7%	-2.6%	?
Cc1onc(-c2ccccc2)c1C(=O)OCCOc1cccc(Cl)c1	?	6.51µM*	5.7	?	20.6µM*	10.1%
CC(C)OCCCNC(=O)CN1C(=O)CSc2ccc(S(=O)(=O)N3CCCCC3)cc21	?	22.2%	-11.7	-0.1%	0.0%	-1.0%
Oc1ccc2ccccc2c1/C=N/c1nc2c(s1)CCCC2	29.1µM*	-4.9%	0.0	?	?	3.6%
Cn1c(NCCCO)nc2c1c(=O)n(Cc1cccc(F)c1)c(=O)n2C	-20.8%	/	/	-12.5%	/	/
Cc1cc(S(=O)(=O)NCc2ccco2)c(C)cc1Cl	?	-2.5%	1.2	?	?	-5.4%
Cc1ccc(S(=O)(=O)N2CCC(=O)N([C@H](COCc3cccc(Cl)c3)Cc3ccccc3)CC2)cc1	20.6µM*	/	28.0	?	/	/
CCOC(=O)c1nnn(CC(=O)N2N=C(c3cccc4ccccc34)CC2c2ccccc2)c1C(=O)OCC (configuration not stated)	20.6µM*	1.6%	-25.8	?	13.3%	-0.2%
